From PubChem BioAssay (NCATS)
Records with an inconclusive call do not appear. A call without a number means that no potency is given here. Calls of active or inactive are those of the source. Calls come from the whole dose curve; as a rule, active = well fitted inhibition curve with a large enough effect; inconclusive = small, poorly fitted or top-dose-only effect; inactive = flat fitted curve, though single readings scatter.

test system: CP269; test: qHTS profiling for inhibitors of Plasmodium falciparum proliferation (AID 504749); note: nearly all actives have a fitted effect of over 60% in size; settings: P. falciparum in erythrocytes, SYBR Green DNA, 72 h; series mostly up to 28.7 µM
Procedure, shortened: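 Readout was DNA-dye fluorescence from lysed cultures, ex 485/em 535 nm. Parasitized red cells had grown 72 h with compound; data scaled between 0.29 uM artemisinin and DMSO wells and corrected using vehicle-only plates.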
Potency is the fitted concentration of half-maximal effect.

| SMILES | Potency |
| --- | --- |
| NC(=O)N1c2ccccc2CC(=O)c2ccccc21 | inactive |
| CNS(=O)(=O)Cc1ccc2[nH]cc(CCN(C)C)c2c1 | inactive |
| CCCc1cc(C(N)=S)ccn1 | inactive |
| CCCN[C@H]1CCc2nc(N)sc2C1 | inactive |
| COc1ccc(C(=O)CC(=O)c2ccc(C(C)(C)C)cc2)cc1 | inactive |
| CC(C)Cn1cnc2c(N)nc3ccccc3c21 | inactive |
| Nc1nc(N)nc(-c2cc(Cl)ccc2Cl)n1 | inactive |
| CC(C)OC(=O)C(C(=O)OC(C)C)=C1SC=CS1 | inactive |
| NCCCC(O)(P(=O)(O)O)P(=O)(O)O | inactive |
| CC1=CC(=O)c2ccccc2C1=O | inactive |
| Nc1ccc(S(=O)(=O)Nc2ccccn2)cc1 | inactive |
| Cc1noc(NS(=O)(=O)c2ccc(N)cc2)c1C | inactive |
| O=c1cc(O)c(Cl)c[nH]1 | inactive |
| Cn1nnc2c(C(N)=O)ncn2c1=O | inactive |
| CNC1CCCN(c2c(F)cc3c(=O)c(C(=O)O)cn(C4CC4)c3c2OC)C1 (stereo not drawn) | inactive |
| C#CCN[C@@H]1CCc2ccccc21 | inactive |
| COc1cc(NCc2ccc3nc(N)nc(N)c3c2C)cc(OC)c1OC | 3380 nM (active) |
| N[C@@H](C(=O)N[C@@H]1C(=O)N2C(C(=O)O)=C(Cl)CS[C@H]12)c1ccccc1 | inactive |
| CN(C)CCc1c[nH]c2ccc(CS(=O)(=O)N3CCCC3)cc12 | inactive |
| C[C@]12C=CC(=O)C=C1CC[C@@H]1[C@@H]2C(=O)C[C@@]2(C)[C@H]1CC[C@]2(O)C(=O)CO | inactive |
| Nc1[nH]c(=O)ncc1F | inactive |
| COc1ccc(-c2ccc3cc(C(=O)O)ccc3c2)cc1C12CC3CC(CC(C3)C1)C2 | inactive |
| O=NN(CCCl)C(=O)NC1CCCCC1 | inactive |
| CC[C@H](C)C(=O)O[C@H]1C[C@@H](C)C=C2C=C[C@H](C)[C@H](CC[C@@H]3C[C@@H](O)CC(=O)O3)[C@H]21 | inactive |
| Cc1cccc(Nc2ccncc2S(=O)(=O)NC(=O)NC(C)C)c1 | inactive |
| CN1CCN(c2c(F)cc3c(=O)c(C(=O)O)cn(CCF)c3c2F)CC1 | inactive |
| CCOC(=O)[C@H](CCc1ccccc1)N[C@H]1CS[C@H](c2cccs2)CN(CC(=O)O)C1=O | inactive |
| N=C(N)c1ccc(OCCCCCOc2ccc(C(=N)N)cc2)cc1 | 536 nM (active) |
